Only some compounds are listed: those with a hit (about 2.4% of all), similar ones and a draw of the others.
D2 PAM-1: D2 dopamine receptor (human) potentiation; HEK293 T-REx D2, calcium flux, EC20 dopamine potentiation; potentiation, % at 10 µM; 340,000 tested, 0.34% active; AID 485347;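 active = potentiation over 3 SD above the plate norm, cut at about 30% in these data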; note: 0% is about no effect
Target sequence (P14416 whole entry, looked up): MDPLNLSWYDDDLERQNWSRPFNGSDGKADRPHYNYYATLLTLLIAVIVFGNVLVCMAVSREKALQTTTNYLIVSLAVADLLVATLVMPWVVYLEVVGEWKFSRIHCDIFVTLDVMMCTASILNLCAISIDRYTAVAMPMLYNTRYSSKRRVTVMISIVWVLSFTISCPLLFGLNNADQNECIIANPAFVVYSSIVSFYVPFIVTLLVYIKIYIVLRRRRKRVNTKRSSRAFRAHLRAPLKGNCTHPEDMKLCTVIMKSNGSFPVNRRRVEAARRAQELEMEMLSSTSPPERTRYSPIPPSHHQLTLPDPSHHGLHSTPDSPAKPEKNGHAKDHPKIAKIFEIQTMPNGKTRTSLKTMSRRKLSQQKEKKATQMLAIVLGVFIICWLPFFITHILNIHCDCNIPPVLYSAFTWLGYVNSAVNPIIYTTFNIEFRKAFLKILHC
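Calcium flux readout, no-wash dye, 1 read/s. Inducible HEK293 Trex D2 line, overnight 30 C. Compound alone 180 s (agonist flags), then EC20 dopamine, another 180 s to score potentiation.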
D2 ag-1: agonists of human D2 dopamine receptor. 340,000 tested, 0.53% active. P14416. AID 485358. HEK293 T-REx D2 cells, calcium flux agonist mode. activation, % at 2 µM;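 active = activation over 3 SD above normal in the single-dose calcium agonist read, cut at about 30% in these data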; note: 0% is about no effect
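Tetracycline-induced HEK293 T-REx cells with force-coupled D2 receptor, plated overnight at 30 C, loaded with no-wash calcium dye. After a 10 s baseline, compound was pin-added and calcium flux read kinetically for 180 s; calcium rises flagged agonists.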
D2 antag: D2 dopamine receptor (human) antagonism; HEK293 TREx D2 cells, calcium flux, dopamine EC80; 340,000 tested, 2% active; AID 485344; inhibition, % at 10 µM; in the data active = inhibition above about 30%; inactive = below that, where a call was filed; note: 0% is about no effect
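In this primary screen, negative modulation is detected by tracking calcium flux after an EC80 dopamine challenge in inducible HEK293 T-REx D2 cells preexposed to test compound for 180 s.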
D2 ag-2: agonists of human D2 dopamine receptor (beta-arrestin) | activation, % (concentration not given with the values) | P14416 | 360,000 tested, 0.084% active | DiscoveRx PathHunter D2 beta-arrestin, luminescence, 90 min; 100% = 57 uM dopamine signal | AID 624465; in the data active = activation above about 40%; inconclusive = between about 15% and that limit
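Agonist mode: compounds alone added to overnight-plated D2 PathHunter cells for 90 min at 37 C, with 57 uM final dopamine (EC100) defining full response. Beta-arrestin recruitment detected by chemiluminescent reagent, read after 1 h at ambient temperature.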
D2 PAM-2: positive allosteric modulators of human D2 dopamine receptor | P14416 | DiscoveRx D2 beta-arrestin cells, luminescence, 90 min; 100% = 57 uM dopamine signal | potentiation, % (concentration not given with the values) | 360,000 tested, 0.23% active | AID 624464; in the data active = potentiation above about 50%; inconclusive = mostly about 30% to 49%
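PathHunter beta-arrestin assay in DiscoveRx D2 cells. Compounds were added with an EC20 of dopamine (50 nM final) for 90 min at 37 deg C. Luminescence was read 1 h after detection reagent, with 57 uM dopamine as the EC100 control.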
D3 ag: confirmation of human D3 dopamine receptor agonists, beta-arrestin; shares compounds with D2 ag-1; DiscoveRx D3 beta-arrestin cells, luminescence, 90 min; Potency, µM (top dose mostly 76.9 µM), without a hit: at the top dose activation, usual class: activators; 2,300 tested, 4% active; AID 720506;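 note: potency is the fitted concentration of half-maximal effect; 100% = dopamine control response; nearly all actives have a fitted effect of over 70% in size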
D2 ag-3: activates human D2 dopamine receptor in D3 counterscreen; shares compounds with D2 ag-1; 2,300 tested, 5.9% active; AID 720507; DiscoveRx PathHunter D2 beta-arrestin, luminescence, 90 min; response scale: percent relative to full dopamine signal; Potency, µM (doses to about 76.9 µM), for inactives: at the highest dose activation, usual class: activators; note: potency is the fitted concentration of half-maximal effect; % of control where 0% means no effect; nearly all actives have a fitted effect of over 70% in size
* marks the source's active call; other numbers are inactive results. Unless noted, calls come from the whole dose curve; as a rule, active = well fitted activation curve with a large enough effect; inconclusive = small, poorly fitted or top-dose-only effect; inactive = flat fitted curve, though single readings scatter.

Screening C=CCC(C(=O)Oc1c(C(C)(C)C)cc(C)cc1C(C)(C)C)c1ccccc1 (stereo unspecified) returned D2 PAM-1 1, D2 ag-1 0, D2 antag -11, D2 ag-2 -2, D2 PAM-2 -2, D3 ag -7% and D2 ag-3 -4%.
Screening CCOC(=O)[C@H]1[C@H]2COc3ccc(Cl)cc3[C@@H]2N2C(=O)CN(C)C(=O)[C@@]12C returned D2 PAM-1 -18, D2 ag-1 0, D2 antag -8, D2 ag-2 -3, D2 PAM-2 -10, D3 ag -3% and D2 ag-3 -3%.
Screening CC(OC(=O)Cn1cnc2ccccc2c1=O)C(=O)NCc1ccccc1 (stereo unspecified) returned D2 PAM-1 -20, D2 ag-1 49*, D2 antag 8, D2 ag-2 -1, D2 PAM-2 -3, D3 ag -8% and D2 ag-3 -2%.
Oc1sc(C=Nc2ccc(F)cc2)c2ccccc12 was read as D2 PAM-1 6, D2 ag-1 -1, D2 antag -9, D2 ag-2 -1 and D2 PAM-2 inconclusive.
For Cc1nn(-c2ccccc2)c(Cl)c1/C=N/NC(N)=O the results were D2 PAM-1 -19, D2 ag-1 4, D2 antag 12, D2 ag-2 -2 and D2 PAM-2 -6.
`O=S(=O)(NCCN1CCCC1)c1cccc2cccnc12` gave D2 PAM-1 0, D2 ag-1 1, D2 antag -10, D2 ag-2 -2 and D2 PAM-2 -6.
`O=c1oc(-c2ccc(F)cc2)nc2ccsc12` gave D2 PAM-1 -4, D2 ag-1 0, D2 antag 0, D2 ag-2 -3 and D2 PAM-2 -19.
Nc1nonc1-n1nnc(C(=O)N/N=C/c2ccc3c(c2)OCO3)c1-c1ccccc1 was read as D2 PAM-1 21, D2 ag-1 16, D2 antag 39*, D2 ag-2 0, D2 PAM-2 -3, D3 ag inconclusive and D2 ag-3 -1%.
Screening O=C(c1cccs1)N1CCN(Cc2ccccc2)CC1 returned D2 PAM-1 -26, D2 ag-1 75*, D2 antag 64*, D2 ag-2 41*, D2 PAM-2 24, D3 ag inconclusive and D2 ag-3 inconclusive.
For CC(C)[C@@H](C(=O)N1CCN(Cc2ccc3c(c2)OCO3)CC1)n1nnc2ccccc2c1=O the results were D2 ag-2 0 and D2 PAM-2 1.
CCOC(=O)c1c(NC(=O)COC(=O)c2nc(Cl)ccc2Cl)sc(C(=O)N(C)C)c1C was read as D2 PAM-1 4, D2 ag-1 1, D2 antag -4, D2 ag-2 -2 and D2 PAM-2 -14.
COC(=O)c1ccc(OCC(O)CN2CCN(C(=O)c3ccco3)CC2)c(OC)c1 (stereo unspecified) was read as D2 PAM-1 -31, D2 ag-1 64*, D2 antag 26, D2 ag-2 13, D2 PAM-2 14, D3 ag -8% and D2 ag-3 inconclusive.
COc1cccc(C2C=C(c3ccc(C)cc3)Nc3c(C(=O)Nc4ccc(F)cc4)cnn32)c1OC (stereo unspecified) was read as D2 PAM-1 -4 and D2 ag-1 0.
For COc1ccc2cc(CNc3ccc(C)cc3)c(=O)n(CC(=O)Nc3ccc(OC)c(Cl)c3)c2c1 the results were D2 PAM-1 9 and D2 ag-1 0.
For C=CCN1CCc2nc(N)sc2CC1 the results were D2 PAM-1 -23, D2 ag-1 88*, D2 antag 89*, D2 ag-2 69*, D2 PAM-2 81*, D3 ag 0.089µM* and D2 ag-3 0.045µM*.
`COc1ccc(CN2C3CCC2CC(NC(=O)c2cc(OC)c(OC)c(OC)c2)C3)cc1` (stereo unspecified) gave D2 PAM-1 -28, D2 ag-2 -6 and D2 PAM-2 -3.

From PubChem BioAssay
